# Reference: the supplement of paper PMC12494721
# Where a name gives a salt, the structure may show the parent alone.
# How the values were obtained:
# Settings in all cases: incubation time: 27 h, anaerobic, 37 °C;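 for the amine columns active = adjusted P below 0.05 in both replicates with a change the same way and a mean fold change under 0.8 or over 1.25; inactive = the rest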
# [1] = tested on: Clostridium sporogenes DSM 1664; experiment: growth (OD595) fold change vs plate DMSO controls (fold change (ratio)); higher = more growth
# Outline: (§1)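 The reported measure is growth: the fold change against the median of DMSO controls on the plate. Absorbance at 595 nm from anaerobic 96-well mGAM cultures grown for 27 h at 37 °C was blank-subtracted, corrected for background with 20 µM compound solutions in water, and converted to OD with a calibration factor of 5. Fold changes above 1.5 appear as NA, and values are the mean of 2 biological replicates.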
# [2] = tested on: Escherichia coli IAI1; experiment: as above
# Outline: as §1
# [3] = tested on: Klebsiella aerogenes DSM 30053; experiment: as above
# Outline: as §1
# [4] = tested on: Ruminococcus gnavus DSM 108212; experiment: as above
# Outline: as §1
# [5] = tested on: Klebsiella aerogenes DSM 30053; experiment: fold change of Histamine concentration vs plate DMSO controls (fold change (ratio)); higher = more amine produced, active = hit call of the paper (significant change in both replicates, either direction)
# Outline: (§2)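 Extracts of whole anaerobic mGAM cultures were analysed for amines by LC–triple-quadrupole MS with dynamic MRM and external calibration curves, with drift corrected within batch. Four gut strains were grown at 37 °C for 27 h in 80 µL wells with compounds at 20 µM final, sweeteners at 50 µM final. Each value expresses fold change over plate DMSO controls. The average of 2 biological replicates is shown.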
# [6] = tested on: Clostridium sporogenes DSM 1664; experiment: fold change of Tryptamine concentration vs plate DMSO controls (fold change (ratio)); higher = more amine produced, active = hit call of the paper (significant change in both replicates, either direction)
# Outline: as §2
# [7] = tested on: Ruminococcus gnavus DSM 108212; experiment: as above
# Outline: as §2
# [8] = tested on: Escherichia coli IAI1; experiment: fold change of Putrescine concentration vs plate DMSO controls (fold change (ratio)); higher = more amine produced, active = hit call of the paper (significant change in both replicates, either direction)
# Outline: as §2
# [9] = tested on: Klebsiella aerogenes DSM 30053; experiment: as above
# Outline: as §2
# [10] = tested on: Escherichia coli IAI1; experiment: fold change of Cadaverine concentration vs plate DMSO controls (fold change (ratio)); higher = more amine produced, active = hit call of the paper (significant change in both replicates, either direction)
# Outline: as §2
# [11] = tested on: Klebsiella aerogenes DSM 30053; experiment: as above
# Outline: as §2
# [12] = tested on: Ruminococcus gnavus DSM 108212; experiment: fold change of 2-Phenylethylamine concentration vs plate DMSO controls (fold change (ratio)); higher = more amine produced, active = hit call of the paper (significant change in both replicates, either direction)
# Outline: as §2
Compound,growth [1],growth [2],growth [3],growth [4],fold change of Histamine concentration [5],fold change of Tryptamine concentration [6],fold change of Tryptamine concentration [7],fold change of Putrescine concentration [8],fold change of Putrescine concentration [9],fold change of Cadaverine concentration [10],fold change of Cadaverine concentration [11],fold change of 2-Phenylethylamine concentration [12]
O=C1CCc2cc(OCCCCc3nnnn3C3CCCCC3)ccc2N1 [Cilostazol] (20 µM),1.06,0.963,0.98,0.879,1.04 (inactive),1.02 (inactive),0.994 (inactive),1.01 (inactive),1.03 (inactive),1.03 (inactive),0.995 (inactive),0.936 (inactive)
Cn1c(=O)c2[nH]cnc2n(C)c1=O [Aminophylline] (20 µM),0.81,0.991,0.955,0.972,0.965 (inactive),1.06 (inactive),0.972 (inactive),1.17 (inactive),1.02 (inactive),1.01 (inactive),1 (inactive),0.939 (inactive)
Cc1c(C(=O)NN2CCCCC2)nn(-c2ccc(Cl)cc2Cl)c1-c1ccc(Cl)cc1 [Rimonabant] (20 µM),0.981,0.979,1,1.04,1.03 (inactive),0.906 (inactive),0.897 (inactive),1.01 (inactive),1.02 (inactive),1.04 (inactive),0.998 (inactive),0.841 (inactive)
COc1cc2c(cc1OC)C(=O)C(CC1CCN(Cc3ccccc3)CC1)C2 (stereo not given) [Donepezil hydrochloride] (20 µM),1.2,1.23,1.02,0.917,1.53 (inactive),0.947 (inactive),1.03 (inactive),1.24 (inactive),2.04 (inactive),0.981 (inactive),1.21 (inactive),1.08 (inactive)
O=C(O)C1CSCN1 (stereo not given) [Timonacic] (20 µM),0.827,1.02,1,0.956,0.992 (inactive),1 (inactive),1.02 (inactive),1.04 (inactive),1.01 (inactive),1 (inactive),1 (inactive),0.998 (inactive)
CCCCC(=O)N(Cc1ccc(-c2ccccc2-c2nnn[nH]2)cc1)[C@H](C(=O)O)C(C)C [Valsartan] (20 µM),1.14,1.19,1.08,1.06,0.913 (inactive),1.05 (inactive),1.07 (inactive),1.17 (inactive),0.951 (inactive),0.941 (inactive),1.05 (inactive),1.12 (inactive)
CC(N/C(=N\C#N)Nc1ccncc1)C(C)(C)C (stereo not given) [Pinacidil monohydrate] (20 µM),0.925,1,0.98,1.13,1.08 (inactive),0.982 (inactive),1.09 (inactive),1 (inactive),1 (inactive),1.04 (inactive),0.981 (inactive),1.1 (inactive)
[S] (20 µM),1.07,0.919,0.964,0.976,0.924 (inactive),0.999 (inactive),1.01 (inactive),1.02 (inactive),0.962 (inactive),0.951 (inactive),1 (inactive),1.02 (inactive)
CC1=C(C(=O)O)N2C(=O)[C@@H](NC(=O)[C@H](N)c3ccccc3)[C@H]2SC1 [Cephalexin monohydrate] (20 µM),0.958,0.985,0.98,0.987,1.03 (inactive),1.17 (inactive),1.1 (inactive),0.911 (inactive),0.934 (inactive),0.879 (inactive),1.01 (inactive),1.15 (inactive)
C#C[C@]1(O)CC[C@H]2[C@@H]3CCc4cc(OC)ccc4[C@H]3CC[C@@]21C [Mestranol] (20 µM),0.992,0.999,1.09,1.14,0.93 (inactive),1.04 (inactive),0.893 (inactive),0.949 (inactive),1.01 (inactive),1.01 (inactive),1.01 (inactive),0.831 (inactive)
Cc1ccc(=O)n(-c2ccccc2)c1 [Pirfenidone] (20 µM),0.978,0.995,0.983,0.984,1.02 (inactive),1.04 (inactive),0.978 (inactive),1.01 (inactive),1.01 (inactive),1.01 (inactive),0.981 (inactive),0.958 (inactive)
CN1C(=O)OC(C)(C)C1=O [Trimethadione] (20 µM),1,1.03,1.01,1.27,0.977 (inactive),0.924 (inactive),0.948 (inactive),1.02 (inactive),0.987 (inactive),0.991 (inactive),0.999 (inactive),0.919 (inactive)
Cc1cccc(C)c1NC(=O)CN1CCN(CCCC(c2ccc(F)cc2)c2ccc(F)cc2)CC1 [Lidoflazine] (20 µM),0.947,1,1.05,1.22,1.01 (inactive),1.04 (inactive),0.863 (inactive),1.09 (inactive),1 (inactive),0.995 (inactive),0.996 (inactive),0.906 (inactive)
C=C1[C@H](CO)[C@@H](O)C[C@@H]1n1cnc2c(=O)[nH]c(N)nc21 [Entecavir] (20 µM),0.907,0.934,1.04,1.04,0.969 (inactive),0.982 (inactive),0.999 (inactive),0.972 (inactive),1 (inactive),1.04 (inactive),0.985 (inactive),0.98 (inactive)
CN1CC(=O)N2[C@H](c3ccc4c(c3)OCO4)c3[nH]c4ccccc4c3C[C@@H]2C1=O [Tadalafil] (20 µM),1,1.02,0.993,0.916,1.07 (inactive),1.07 (inactive),0.925 (inactive),0.957 (inactive),1.01 (inactive),1.03 (inactive),0.971 (inactive),0.911 (inactive)
COc1ccc(CC(C)NCC(O)c2ccc(O)c(NC=O)c2)cc1 (stereo not given) [Formoterol fumarate] (20 µM),1.13,1.21,1.11,1.3,0.864 (inactive),1.03 (inactive),1.1 (inactive),1.03 (inactive),0.951 (inactive),0.91 (inactive),1.09 (inactive),1.11 (inactive)
CC(=O)N[C@H]1[C@H]([C@H](O)[C@H](O)CO)OC(C(=O)O)=C[C@@H]1NC(=N)N [Zanamivir] (20 µM),0.953,1.02,0.977,0.992,1.01 (inactive),1 (inactive),1.06 (inactive),0.946 (inactive),0.962 (inactive),0.886 (inactive),0.991 (inactive),1.09 (inactive)
CN1CCc2cccc3c2[C@H]1Cc1ccc(O)c(O)c1-3 [R(-) Apomorphine hydrochloride hemihydrate] (20 µM),1.05,1.03,1.05,1.17,1.02 (inactive),0.988 (inactive),0.997 (inactive),0.98 (inactive),0.978 (inactive),1.04 (inactive),0.992 (inactive),1.01 (inactive)
C[N+]1(C)CCC(=C(c2ccccc2)c2ccccc2)CC1 [Diphemanil methylsulfate] (20 µM),1.04,1.02,1.07,0.984,0.94 (inactive),1.17 (inactive),1.01 (inactive),0.958 (inactive),0.962 (inactive),1.02 (inactive),1.02 (inactive),1.06 (inactive)
C[N+](C)(C)CCOC(N)=O [Carbachol chloride] (20 µM),0.948,1,0.997,1.09,1.01 (inactive),1.07 (inactive),1.09 (inactive),0.986 (inactive),0.983 (inactive),0.957 (inactive),1.01 (inactive),1.11 (inactive)
CCCCC(CC)CNC(=N)NC(=N)NCCCCCCNC(=N)NC(=N)NCC(CC)CCCC (stereo not given) [Alexidine dihydrochloride] (20 µM),0.294,0.938,0.967,0.624,1.11 (inactive),0.172 (active),0.0418 (active),1.08 (inactive),1.02 (inactive),1.12 (inactive),0.999 (inactive),0.0355 (active)
CN(Cc1ccc(C(C)(C)C)cc1)Cc1cccc2ccccc12 [Butenafine hydrochloride] (20 µM),1.12,1.04,0.979,0.838,1.11 (inactive),0.918 (inactive),0.96 (inactive),1.05 (inactive),1.01 (inactive),1.02 (inactive),0.992 (inactive),1.03 (inactive)
NC(=O)N1c2ccccc2C=Cc2ccccc21 [Carbamazepine] (20 µM),0.968,1.08,1.01,1.17,1.03 (inactive),0.973 (inactive),1.02 (inactive),1.03 (inactive),1 (inactive),1.04 (inactive),1.01 (inactive),0.987 (inactive)
CCOc1ccc(Cc2nccc3cc(OCC)c(OCC)cc23)cc1OCC [Ethaverine hydrochloride] (20 µM),0.848,0.99,0.954,1.05,1 (inactive),0.945 (inactive),0.935 (inactive),1.05 (inactive),1.01 (inactive),1.03 (inactive),0.982 (inactive),0.895 (inactive)
CC(=O)O[C@@]12CO[C@@H]1C[C@H](O)[C@@]1(C)C(=O)[C@H](O)C3=C(C)[C@@H](OC(=O)[C@H](O)[C@@H](NC(=O)OC(C)(C)C)c4ccccc4)C[C@@](O)([C@@H](OC(=O)c4ccccc4)[C@H]21)C3(C)C [Docetaxel] (20 µM),0.864,1,1.03,1.05,1.05 (inactive),0.991 (inactive),1 (inactive),1.02 (inactive),1.01 (inactive),1.02 (inactive),0.998 (inactive),0.956 (inactive)
